# Assay results from PubChem BioAssay (Tox21).
# Where “and” joins values, the source holds several entries; their conditions need not be identical. Equal values may be shown once. Results filed as inconclusive are left out. A call without a number means that no potency is given here. The source holds several records for some structures; these can differ, active in one and inactive in another. Calls of active or inactive are those of the source. Calls come from the whole dose curve; as a rule, active = well fitted cell-killing curve with a large enough effect in the repeat runs; inconclusive = weak or mixed curves, or effect the other way; inactive = flat fitted curve, though single readings scatter.
# Test: qHTS assay to identify small molecule agonists of the estrogen receptor beta (ER-beta) signaling pathway - cell viability counter screen (AID 1259380); note: nearly all actives have a fitted effect of over 30% in size
# Details: ER-beta-bla HEK293T viability, CellTiter-Glo luminescence, 16 h; series mostly up to 92.4 µM
# Description: National Center for Advancing Translational Sciences [NCATS]
# NIH Chemical Genomics Center [NCGC]
# U.S. Environmental Protection Agency [EPA]
# National Institutes of Environmental Health Sciences [NIEHS]
# National Toxicology Program [NTP]
# U.S. Food and Drug Administration [FDA]
# Estrogen receptor (ER), a nuclear hormone receptor, plays an important role in development, metabolic homeostasis and reproduction. Two subtypes of ER, ER-alpha and ER-beta, have similar expression patterns with some uniqueness in both types. Endocrine disrupting chemicals (EDCs) and their interactions with steroid hormone receptors like ER causes disruption of normal endocrine function. To identify the compounds that activate ER signaling, an ER beta-UAS-bla GripTite cell line (Life Technologies, Madison, WI, USA) containing a beta-lactamase reporter gene under the control of an UAS response element was used to screen Tox21 10K compound library. The cytotoxicity of the Tox21 compound library against the ER-beta-bla cell line was tested in parallel by measuring the cell viability using CellTiter-Glo assay in the same wells.
# Tox21 Assay Protocol Summary:
# ER-beta-UAS-bla HEK293T cells were dispensed at 2,000 cells/5 uL of assay medium containing 2% charcoal stripped FBS per well into black wall/clear-bottom 1536-well plates using a Multidrop Combi (ThermoFisher Scientific, Waltham, MA) dispenser. After the assay plates were incubated at a 37C and 5% CO2 for 6 hr, 23 nL of compounds dissolved in DMSO, positive controls or DMSO only was transferred to the assay plate by a Pintool station (Kalypsys, San Diego, CA). The plates were incubated at 37C and 5% CO2 for 16 hr. Then 1 uL of LiveBLAzerTM B/G FRET substrate was added using a BioRAPTR FRD (Flying Reagent Dispenser, Aurora Discovery, San Diego, CA) and then the plates were incubated at room temperature for 2 hours, and fluorescence intensity was measured by an Envision plate reader (PerkinElmer, Shelton, CT). For cell viability readout that measures cytotoxicity, 4 uL/well of CellTiter-Glo reagent was added into the assay plates using a FRD. After 30 min incubation at room temperature, the luminescence intensity in the plates was measured using a ViewLux (PerkinElmer) plate reader.
# Potency is the fitted concentration of half-maximal effect.
row,Structure (SMILES),Potency
1,CC(O)CCO (stereo not given),inactive
2,COP(=S)(OC)Oc1ccc([N+](=O)[O-])cc1,inactive
3,NNC(N)=S,31.8 µM (active)
4,c1ccc(-c2cccc(-c3ccccc3)c2)cc1,19.5 µM (active) and 30.6 µM (active)
5,Cc1ccc(OP(=O)(Oc2ccc(C)cc2)Oc2ccc(C)cc2)cc1,68.5 µM (active)
6,O=C(CCl)c1ccccc1,inactive
7,C[C@]12CCC(=O)C[C@@H]1CC[C@@H]1[C@@H]2CC[C@]2(C)[C@@H](O)CC[C@@H]12,13.5 µM (active) and 12.2 µM (active)
8,S=C1NCCN1,inactive
9,CCCCC(CC)COC(=O)c1ccc(C(=O)OCC(CC)CCCC)c(C(=O)OCC(CC)CCCC)c1 (stereo not given),inactive
10,NC(=S)Nc1ccccc1,44 µM (active) and inactive
11,Cc1cccc(N)c1N,inactive
12,CC(C)C(=O)OCC(C)(C)C(OC(=O)C(C)C)C(C)C (stereo not given),inactive
13,O=P(O)(O)CCCl,inactive
14,C=C(C)[C@H]1Cc2c(ccc3c2O[C@@H]2COc4cc(OC)c(OC)cc4[C@@H]2C3=O)O1,inactive
15,CCC(C)(c1ccc(O)cc1)c1ccc(O)cc1,inactive
16,O=C(O)CC[N+](=O)[O-],inactive
17,CCOC(=O)C(C)OC(=O)c1cc(Oc2ccc(C(F)(F)F)cc2Cl)ccc1[N+](=O)[O-] (stereo not given),inactive
18,N[C@@H](Cc1ccc(N(CCCl)CCCl)cc1)C(=O)O,inactive
19,Oc1cc(Cl)ccc1Oc1ccc(Cl)cc1Cl,39.5 µM (active)
20,CCOP(=S)(OCC)O/N=C(\C#N)c1ccccc1,inactive

row,Structure (SMILES),Potency
1,Clc1nc(Cl)nc(Cl)n1,inactive
2,CCC(C)(C)c1ccc(O)cc1,inactive
3,CC(C)(c1cc(Cl)c(O)c(Cl)c1)c1cc(Cl)c(O)c(Cl)c1,inactive
4,C=CCN(CC=C)C(=O)C(Cl)Cl,inactive
5,Nn1cnnc1,inactive
6,CNC(=O)N(C)c1nnc(C(C)(C)C)s1,inactive
7,COC(=O)c1sccc1S(=O)(=O)NC(=O)Nc1nc(C)nc(OC)n1,inactive
8,Oc1cc(Cl)ccc1Cl,inactive
9,NCc1cccnc1,inactive
10,CC(C)(C)c1ccccc1O,inactive
11,CN(C)C(=O)Nc1ccc(Cl)cc1,inactive
12,O=C1C=CC(=O)C=C1,inactive
13,CCCCCCCCC(=O)NCc1ccc(O)c(OC)c1,inactive
14,CCC(=O)O[C@H]1CC[C@H]2[C@@H]3CCC4=CC(=O)CC[C@]4(C)[C@H]3CC[C@]12C,68.6 µM (active)
15,Cc1cc(C)cc(C)c1,inactive
16,c1nc[nH]n1,inactive
17,Nc1ccc(-c2ccccc2)cc1,19.9 µM (active) and inactive
18,Cc1ccc2c(c1N)C(=O)c1ccccc1C2=O,30.3 µM (active)
19,CCCCCCCCCCCOC(=O)c1ccccc1C(=O)OCCCCCCCCCCC,inactive
20,COP(=O)(OC)OC,inactive
